Assay [1] in a line: small molecules captured by biotinylated probe aFSTL3 – biochemical, small-molecule microarray, fluorescence 635/667, stem cell growth factor project, primary screen (AID 1064).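 Note: measures binding of the biotinylated anti-FSTL3 antibody to printed compounds.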 As to conditions: higher = more signal.
Assay [2] in a line: binders from COS7 lysate, DM2A8 probe, primary screen, torsin A project, cell lysate, small-molecule microarray, fluorescence 635/667 (AID 1065). As to conditions: higher = more signal, COS7 lysate expressing mutant human TOR1A.
Assay [3] is described as follows: small molecules captured by biotinylated probe aFGF2 – biochemical, small-molecule microarray, fluorescence 635/667, stem cell growth factor project, primary screen (AID 1067).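 Note: measures binding of biotinylated aFGF2 protein to printed compounds on slides; z-score merges feature fluorescence and signal-to-noise across triplicate slides.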 Particulars: higher = more signal.
Assay [4] can be described thus: small molecules captured by biotinylated probe aFGF10 – biochemical, small-molecule microarray, fluorescence 635/667, stem cell growth factor project, primary screen (AID 1071).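 Note: score merges 667 nm spot intensity and signal to noise from triplicate slides.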 As to conditions: higher = more signal.
For assay [5], the target named is Neurogenic locus notch homolog protein 2 (Homo sapiens) (UniProt Q04721). Description: small molecules binding Notch2 protein – biochemical, small-molecule microarray, 635 nm fluorescence, stem cell growth factors, primary screen (AID 1073). As to conditions: higher = more signal.
For assay [6], the target named is Pro-neuregulin-1, membrane-bound isoform (Homo sapiens) (UniProt Q02297). Description: small molecules binding neuregulin-1 protein – biochemical, small-molecule microarray, fluorescence 635/667, psychiatric disease protein project, primary screen (AID 1075).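 Note: score combines 667 nm spot fluorescence with signal to noise.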 Particulars: NRG1 binding, 635 nm fluorescence, higher = more signal.
Assay [7] relates to Neuregulin-1 EGF-like domain. Description: small molecules binding NRG1 EGF domain – biochemical, small-molecule microarray, 635 nm fluorescence, primary screen (AID 1081).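 Note: binding of the protein to compounds printed on small-molecule microarray slides.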 Particulars: higher = more signal.
Assay [8] is described as follows: FRG1 expression reporter modulators in myotubes – cell-based, C2C12 myotubes, firefly/Renilla luciferase, luminescence, FRG1 inhibition for FSHD, primary screen (AID 1084). As to conditions: FRG1 promoter luciferase, higher = more signal, called active from +8 up or from −8 down.
Assay [9] is described as follows: small molecules captured by biotinylated probe aFST – biochemical, small-molecule microarray, fluorescence 635/667, stem cell growth factor project, primary screen (AID 1086).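 Note: score merges 667 nm fluorescence with signal-to-noise of each printed compound spot.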 As to conditions: higher = more signal.
A short description of assay [10]: binders of probe aHhip on microarray, primary screen, stem cell growth factor project, biochemical, small-molecule microarray, fluorescence 635/667 (AID 1087).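 Note: score merges spot fluorescence at 667nm with spot signal to noise ratio.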 Particulars: higher = more signal.

Molecules are shown by their SMILES. Activity calls are given as the source filed them.

Sequence of Neurogenic locus notch homolog protein 2 (Homo sapiens) (Q04721 whole entry, looked up, canonical isoform): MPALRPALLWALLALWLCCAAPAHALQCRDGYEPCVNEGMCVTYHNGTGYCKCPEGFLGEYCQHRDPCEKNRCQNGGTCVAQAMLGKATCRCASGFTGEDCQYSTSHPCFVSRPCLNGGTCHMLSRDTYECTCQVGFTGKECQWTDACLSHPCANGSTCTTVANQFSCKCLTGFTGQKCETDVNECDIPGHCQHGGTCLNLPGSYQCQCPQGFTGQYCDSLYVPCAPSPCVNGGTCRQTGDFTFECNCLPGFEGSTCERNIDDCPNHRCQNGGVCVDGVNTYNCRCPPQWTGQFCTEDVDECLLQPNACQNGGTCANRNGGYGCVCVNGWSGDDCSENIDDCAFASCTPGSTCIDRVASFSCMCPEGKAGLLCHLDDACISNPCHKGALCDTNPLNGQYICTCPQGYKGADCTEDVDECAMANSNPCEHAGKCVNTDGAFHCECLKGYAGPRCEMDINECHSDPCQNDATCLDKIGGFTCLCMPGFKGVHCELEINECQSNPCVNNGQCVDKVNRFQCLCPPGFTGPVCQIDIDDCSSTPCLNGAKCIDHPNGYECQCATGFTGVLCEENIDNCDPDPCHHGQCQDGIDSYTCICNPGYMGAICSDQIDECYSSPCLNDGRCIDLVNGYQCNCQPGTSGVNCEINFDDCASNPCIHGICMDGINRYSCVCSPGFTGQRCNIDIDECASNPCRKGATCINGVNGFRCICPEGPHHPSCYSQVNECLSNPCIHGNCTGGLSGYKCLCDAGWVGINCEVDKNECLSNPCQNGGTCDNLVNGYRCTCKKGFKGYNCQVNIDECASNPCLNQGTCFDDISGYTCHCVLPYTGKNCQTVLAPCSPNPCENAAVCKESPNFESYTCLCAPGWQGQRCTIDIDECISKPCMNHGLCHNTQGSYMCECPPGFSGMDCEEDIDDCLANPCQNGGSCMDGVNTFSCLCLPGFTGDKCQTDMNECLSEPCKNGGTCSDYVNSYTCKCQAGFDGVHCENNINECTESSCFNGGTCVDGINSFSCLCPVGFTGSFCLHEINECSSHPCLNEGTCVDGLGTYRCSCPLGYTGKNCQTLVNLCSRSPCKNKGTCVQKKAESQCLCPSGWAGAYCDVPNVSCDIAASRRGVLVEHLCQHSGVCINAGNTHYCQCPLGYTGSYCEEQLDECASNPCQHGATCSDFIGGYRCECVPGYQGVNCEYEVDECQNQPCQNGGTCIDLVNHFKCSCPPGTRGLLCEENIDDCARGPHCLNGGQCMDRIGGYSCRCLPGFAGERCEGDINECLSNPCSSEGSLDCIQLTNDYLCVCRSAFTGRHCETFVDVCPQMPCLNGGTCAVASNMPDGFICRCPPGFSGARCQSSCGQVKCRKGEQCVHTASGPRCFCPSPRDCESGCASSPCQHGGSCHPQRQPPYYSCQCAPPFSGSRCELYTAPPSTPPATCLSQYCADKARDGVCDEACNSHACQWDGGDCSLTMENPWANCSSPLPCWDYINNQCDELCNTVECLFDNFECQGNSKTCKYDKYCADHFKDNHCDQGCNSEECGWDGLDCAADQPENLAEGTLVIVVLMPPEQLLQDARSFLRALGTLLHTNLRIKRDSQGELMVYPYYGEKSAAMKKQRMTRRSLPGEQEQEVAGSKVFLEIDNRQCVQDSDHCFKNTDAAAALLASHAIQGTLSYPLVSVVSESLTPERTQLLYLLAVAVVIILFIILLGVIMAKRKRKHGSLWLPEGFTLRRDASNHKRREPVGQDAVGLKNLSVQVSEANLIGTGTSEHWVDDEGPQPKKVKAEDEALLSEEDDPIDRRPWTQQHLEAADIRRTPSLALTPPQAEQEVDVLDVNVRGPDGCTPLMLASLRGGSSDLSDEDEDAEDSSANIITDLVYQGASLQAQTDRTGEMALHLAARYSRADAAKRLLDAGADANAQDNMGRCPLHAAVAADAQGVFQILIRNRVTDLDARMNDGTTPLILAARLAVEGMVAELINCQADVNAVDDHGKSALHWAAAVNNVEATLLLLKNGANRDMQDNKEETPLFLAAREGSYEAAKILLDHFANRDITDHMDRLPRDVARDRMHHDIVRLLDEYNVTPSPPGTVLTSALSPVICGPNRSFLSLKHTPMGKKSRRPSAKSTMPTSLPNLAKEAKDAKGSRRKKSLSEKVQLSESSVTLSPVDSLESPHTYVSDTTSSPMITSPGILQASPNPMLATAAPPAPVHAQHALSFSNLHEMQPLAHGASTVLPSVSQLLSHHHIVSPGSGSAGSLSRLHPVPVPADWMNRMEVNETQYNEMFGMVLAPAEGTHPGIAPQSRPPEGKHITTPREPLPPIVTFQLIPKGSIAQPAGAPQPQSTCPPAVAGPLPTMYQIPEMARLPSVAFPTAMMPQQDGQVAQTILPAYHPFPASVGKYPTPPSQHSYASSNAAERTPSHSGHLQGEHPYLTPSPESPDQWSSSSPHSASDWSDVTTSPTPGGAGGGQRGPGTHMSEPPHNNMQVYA
Sequence of Pro-neuregulin-1, membrane-bound isoform (Homo sapiens) (Q02297 whole entry, looked up, the tested form may be a part, canonical isoform): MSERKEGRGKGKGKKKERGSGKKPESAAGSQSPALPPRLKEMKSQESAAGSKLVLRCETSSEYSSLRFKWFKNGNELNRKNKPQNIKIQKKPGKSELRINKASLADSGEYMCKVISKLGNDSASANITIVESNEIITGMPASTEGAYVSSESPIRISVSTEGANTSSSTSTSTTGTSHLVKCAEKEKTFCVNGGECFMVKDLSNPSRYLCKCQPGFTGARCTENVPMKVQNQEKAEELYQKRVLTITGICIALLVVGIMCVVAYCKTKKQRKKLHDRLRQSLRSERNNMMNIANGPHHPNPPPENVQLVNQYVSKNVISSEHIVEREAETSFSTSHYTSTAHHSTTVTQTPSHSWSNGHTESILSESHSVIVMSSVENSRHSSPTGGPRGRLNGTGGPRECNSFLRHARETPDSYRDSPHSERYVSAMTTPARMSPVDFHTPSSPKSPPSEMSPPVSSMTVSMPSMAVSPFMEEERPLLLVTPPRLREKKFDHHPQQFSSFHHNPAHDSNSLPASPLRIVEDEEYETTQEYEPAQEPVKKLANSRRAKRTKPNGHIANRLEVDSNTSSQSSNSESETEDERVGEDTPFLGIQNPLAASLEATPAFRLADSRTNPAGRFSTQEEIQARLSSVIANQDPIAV

Turning to `C=CCC(OC(C)=O)[C@@H]1[C@@H](N(Cc2cc3ccccc3o2)C(=O)Cc2ccc(F)cc2)c2cc(OCCCO)ccc2N1C(=O)Cc1ccc2ccccc2c1` (stereo not given in full), the composite z-score was -0.367 in [1]; -0.804 in [2]; -0.017 in assay [3]; -0.469 in [4]; -0.665 in assay [5]; -0.436 in [6]. The composite z-score in [7] was 0.112; in assay [9], 0.0652; in assay [10], -0.306. Further, in assay [8], the z-score is -1.47 (inactive).

For the molecule `CCCC=C(CCC)[C@@H](NC(=O)c1cccs1)c1ccc(C(=O)OC)cc1`, the composite z-score is 2.23 in assay [1]; 0.392 in assay [2]; 0.905 in [3]; 1.1 in assay [4]; 0.592 in [5]; 0.028 in assay [6]. Moreover, the composite z-score in assay [7] worked out at 0.648; in assay [9], 2.61; in [10], 1.39. Further, the z-score in assay [8] was 0.874 (inactive).

As to `NCCCCCCNC(=O)[C@@H]1C[C@@H]2C(=O)N[C@@H](CCCCN)C(=O)N2[C@@H]1c1ccc(O)cc1`, the composite z-score is 0.208 in [1]; 0.301 in assay [2]; -0.0313 in [3]; 0.469 in assay [4]; 0.147 in assay [5]; 2.01 in [6]. Moreover, the values for the composite z-score in assay [7], in assay [9] and in assay [10] were 1.25, 0.077 and -0.149, respectively. Also, the z-score in assay [8] was 0.598 (inactive).

Take `[N-]=[N+]=Nc1ccccc1C[C@]1(C(=O)N2CCOCC2)COC(c2ccc(OCCCO)cc2)=N1`: the composite z-score is -0.0495 in assay [1]; 0.713 in assay [2]; -0.0442 in assay [3]; 0.261 in [4]; 1.35 in [5]; 1.38 in assay [6]. Further, the composite z-score in assay [7] was 1.19; in [9], 1.28; in [10] it was -0.0617. For the same molecule, the z-score in assay [8] is 1.71 (inactive).

On to `COC(=O)[C@@]1(Cc2ccc(F)cc2)[C@H]2c3cc(C(=O)N(C)C)n(Cc4ccc(OC(F)(F)F)cc4)c3C[C@H]2CN1C(=O)c1ccccc1`, for which the composite z-score in [1] is -0.252; in assay [2], 0.34; in assay [3] it was -0.12; in assay [4] it was 0.369; in [5], 0.708; in [6], 0.109. In addition, the composite z-score was 0.429 in [7], 0.402 in assay [9] and -0.305 in assay [10]. The z-score in [8] is 0.306 (inactive).

On to `C=CCNC(=O)[C@@H]1[C@H]2C(=O)O[C@H](c3ccccc3)[C@H](c3ccccc3)N2[C@H](c2ccc(O)cc2)[C@@]12C(=O)N(C(=O)OCCOC)c1ccc(C#CC3=CCCCC3)cc12`, for which the composite z-score in assay [1] was -0.254; in [2], 0.467; in assay [3], -0.021; in assay [4] it was 0.512; in assay [5], 0.761; in assay [6], 1. In addition, the composite z-score in assay [7] came out at 1.17; in [9], 0.668; in assay [10], 0.951. Besides, the z-score in assay [8] was 0.816 (inactive).

Consider `CC(C)N1C(=O)C[C@@](C(=O)NC2CC2)(c2ccc([N+](=O)[O-])cc2)[C@H]1c1ccc(CO)cc1`, for which the composite z-score was 0.632 in [1]; 0.387 in assay [2]; -0.111 in assay [3]; 0.173 in [4]; -0.551 in [5]; 1.75 in [6]. In addition, the composite z-score was 1.35 in [7], -0.551 in assay [9] and -0.0994 in [10]. In addition, in [8], the z-score is 0.74 (inactive).

For `CN(C)CCCCCCNC(=O)[C@@H]1C[C@@H]2C(=O)N3CCC[C@H]3C(=O)N2[C@@H]1c1cccc(OCCO)c1`, the composite z-score in [1] was 0.117; in assay [2] it was 2.09; in assay [3], 0.1; in assay [4] it was 1.11; in [5] it was 0.623; in assay [6], 0.755. The results for the composite z-score in assay [7], in assay [9] and in assay [10] were 1.48, 0.518 and -0.0296, respectively. Besides, in assay [8], the z-score is 3.21 (inactive).

Regarding `COc1ccc(CCNC(=O)[C@@]2(c3ccc([N+](=O)[O-])cc3)CC(=O)N(C3CCCCC3)[C@@H]2c2ccc(CO)cc2)cc1`, the composite z-score in [1] was 0.376; in assay [2], 0.409; in assay [3], 0.0598; in assay [4], 0.325; in assay [5] it was 0.58; in [6], 1.54. Besides, the results for the composite z-score in assay [7], in assay [9] and in assay [10] were 1.23, 0.602 and 0.177, respectively. Moreover, the z-score in [8] was -0.517 (inactive).

As for `CCCCCN1CC=CC23O[C@@H]4C=CCCOC(=O)C4[C@H]2C(=O)N(CCCCCCO)[C@@H]3C1=O` (stereo not given in full), the composite z-score in assay [1] is 0.0199; in assay [2] it was -0.336; in assay [3], -0.169; in assay [4], 0.0401; in [5], -0.812; in assay [6], 1.98. The composite z-score was 0.99 in [7], -0.658 in [9] and -0.0994 in [10]. The z-score in [8] is -0.457 (inactive).

On to `CCOC(=O)C[C@H]1[C@H](OC(=O)Cc2ccc3c(c2)OCO3)[C@@H](NC(=O)c2ccc3ccccc3n2)c2cc(OCCCO)ccc2N1C(=O)c1ccc2ccccc2n1`, for which the composite z-score in assay [1] was -0.5; in assay [2] it was 0.185; in [3], -0.103; in assay [4] it was 1.03; in assay [5], 0.568; in assay [6], 0.54. Further, the figures for the composite z-score in assay [7], in assay [9] and in [10] were 1.01, 0.37 and 0.171, respectively. Moreover, the z-score in [8] is -2.11 (inactive).

With `O=C1N(Cc2ccccc2)c2ccccc2C[C@]12N=C(c1ccc(OCCCO)cc1)O[C@@H]2c1ccccc1`, the composite z-score is 0.0854 in [1]; 0.278 in assay [2]; -0.125 in [3]; 0.576 in [4]; 0.699 in assay [5]; 0.888 in assay [6]. The values for the composite z-score in assay [7], in assay [9] and in assay [10] were 1.09, -0.0607 and -0.0994, respectively. Moreover, the z-score in assay [8] is -0.724 (inactive).

On to `[N-]=[N+]=NCc1ccccc1[C@@H]1OC(c2ccc(OCCCO)cc2)=N[C@]1(CCS(=O)(=O)c1ccccc1)C(=O)O`, for which the composite z-score in assay [1] was 0.561; in assay [2] it was -0.0845; in assay [3], 0.0116; in assay [4], 0.396; in assay [5], 0.797; in assay [6] it was 1.92. In addition, the composite z-score is 0.733 in [7], 0.641 in assay [9] and -0.0994 in assay [10]. Besides, the z-score in assay [8] is 5.28 (inactive).

For the molecule `C=C[C@@H](OC)[C@H](OC(=O)Nc1ccc(OC)cc1)c1ccc(O)c(F)c1`, the composite z-score is -0.122 in assay [1]; 1.6 in [2]; -0.142 in assay [3]; -0.528 in assay [4]; -1.25 in [5]; 0.749 in [6]. The results for the composite z-score in assay [7], in assay [9] and in assay [10] were 1.15, -0.39 and -0.0994, respectively. The z-score in [8] was 3.87 (inactive).

For the molecule `CC(C)NC(=O)[C@@]1(C)c2ccccc2C(=O)N(Cc2ccc(OC(F)(F)F)cc2)[C@H]1c1ccc(CO)cc1`, the composite z-score in assay [1] was 1.95; in [2], -1.63; in assay [3] it was -0.167; in assay [4], -0.546; in assay [5], -1.25; in assay [6] it was 0.628. Further, the composite z-score in assay [7] is 0.865; in assay [9], -0.55; in assay [10], -0.28. Further, the z-score in assay [8] was -3.14 (inactive).

For the molecule `O=C(NCCN1CCOCC1)[C@@H]1c2ccccc2C(=O)N(C2Cc3ccccc3C2)[C@H]1c1ccc(CO)cc1`, the composite z-score is 0.704 in assay [1]; 0.0352 in assay [2]; -0.163 in [3]; -0.465 in assay [4]; -0.168 in [5]; 0.855 in assay [6]. Moreover, the composite z-score is 1.25 in [7], -0.768 in [9] and -0.173 in assay [10]. In addition, the z-score in assay [8] was -1.39 (inactive).

As for `Cc1ccc(S[C@]2(C(=O)NCC(F)(F)F)CC(=O)N(Cc3cc(C(F)(F)F)cc(C(F)(F)F)c3)[C@@H]2c2ccc(CO)cc2)cc1`, the composite z-score is -0.26 in [1]; -1.74 in [2]; -0.133 in assay [3]; -0.232 in [4]; -0.995 in [5]; 1.09 in assay [6]. Also, the values for the composite z-score in assay [7], in assay [9] and in assay [10] were -0.353, -0.234 and -0.0994, respectively. Further, the z-score in [8] is 0.0697 (inactive).

As for `COC(=O)[C@@]1(Cc2ccc(OC)cc2)[C@H]2c3cc(C(=O)N(C)C)n(Cc4ccc(C)o4)c3C[C@H]2CN1C(=O)c1ccccc1`, the composite z-score in assay [1] was 0.429; in assay [2], -0.342; in assay [3], 0.0807; in assay [4], 0.423; in [5], 1.61; in assay [6], 1.85. Besides, the composite z-score in assay [7] came to 1.24; in assay [9], 1.16; in assay [10], 1.48. The z-score in assay [8] is -0.472 (inactive).

On to `COc1ccc(C#Cc2ccc3c(c2)[C@]2(C(=O)N3)[C@H](c3ccc(O)cc3)N3[C@H](c4ccccc4)[C@H](c4ccccc4)OC(=O)[C@H]3[C@@H]2C(=O)Nc2nc3ccccc3s2)cc1`, for which the composite z-score in assay [1] is -0.552; in assay [2] it was -0.133; in assay [3], -0.0242; in assay [4], 0.534; in assay [5], 1.6; in assay [6], 1.69. In addition, the composite z-score in assay [7] stood at 1.36; in [9], 1.01; in assay [10], 0.113. Also, the z-score in assay [8] was 1.33 (inactive).

On to `CC(C)C(CO)N1C(=O)[C@@H]2C3C(=O)OCCC/C=C\[C@H]3OC23C=CCN(c2ccc4ccccc4c2)C(=O)[C@@H]13` (stereo not given in full), for which the composite z-score was -0.08 in [1]; -0.623 in [2]; -0.076 in [3]; -0.12 in assay [4]; -1 in assay [5]; 0.99 in [6]. Further, the composite z-score in assay [7] was 1.48; in [9] it was -0.412; in assay [10], 0.176. Besides, the z-score in assay [8] is 0.759 (inactive).
